This passage reports outcome results from PubChem BioAssay (EPA / NIEHS).

Each structure is given as a SMILES string. Calls of active or inactive are those of the source. How the source made its calls: active means hit-call score of the fitted dose curve at least 0.9, where 1 is the maximum; inactive means score below 0.9.

The first assay is described as follows: CCTE_Harrill_HTTr_Viability_MCF7: CCTE's 6-hour Cell Viability Assessment for the High-Throughput Transcriptomics (HTTr) Platform, in MCF-7 cells cultured in DMEM + 10% fetal bovine serum, Harrill Lab (AID 2284010). The gist of the method: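 Membrane integrity was scored by high-content imaging of propidium iodide dye exclusion after a 6 h exposure across an eight-point dilution series. Data were fitted bidirectionally relative to DMSO as negative control and baseline.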
For `N#Cc1ccc(C2CCCc3cncn32)cc1` (centres undefined), the outcome was inactive. On the same count and under the same terms, then `CC(C)[N+](C)(CCOC(=O)C1c2ccccc2Oc2ccccc21)C(C)C`, with “inactive”; and `C=C(C)[C@@H]1CC=C(C)CC1`, with “inactive”; and `COC(=O)C=Cc1ccccc1`, with “inactive”.

For `O=C(O)/C=C/c1ccccc1`, the result was inactive. Still for that read-out and setting: then `CCCc1ccc(O)c(OC)c1`, with “inactive”. Same read-out and setting: to `CC(C)OC(=O)c1ccccc1` belongs “inactive”.

A short description of a further assay: CCTE_Harrill_HTTr_Apoptosis_MCF7: CCTE's 6-hour Apoptosis Assessment for the High-Throughput Transcriptomics (HTTr) Platform, in MCF-7 cells cultured in DMEM + 10% fetal bovine serum, Harrill Lab (AID 2284011). The gist of the method:
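MCF-7 cells in DMEM + 10% FBS exposed 6 h to chemicals over an eight-point dilution series. Caspase-3/7 activation imaged by high-content CellEvent Green staining; fitted bidirectionally versus DMSO.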
For the compound `CC(C)CO`, the result was inactive. On the same count and under the same terms, then `Clc1cc(Cl)c(Cl)c(Cl)c1Cl`, with “inactive”; and `CCCCCCCCCCCCC`, with “inactive”.

As to `C1CCSC1`, the outcome was inactive.

For `CCCCCCCO`, the outcome was inactive. Still for that read-out and setting: to `CC=CC(=O)OCC(C)C` belongs “inactive”; to `CC(=O)/C=C/C1C(C)=CCCC1(C)C` (centres undefined), “inactive”; to `CCCCC/C=C\C/C=C\CCCCCCCC(=O)O`, “inactive”. Turning to `COC(Cc1ccccc1)OC`, the result was inactive.

Regarding `CCCCCCO`, the result was inactive. For the compound `CC(C=O)c1ccccc1` (centres undefined), the result was inactive. On the same count and under the same terms, to `Nc1ncnc2nc[nH]c12` belongs “inactive”.
